Where “and” joins values, the source holds several entries; their conditions need not be identical. Identical values can stand only once. Like-named read-outs stand apart in the source and are kept apart here.
What was measured:
[1] = test system: T1, TRKC; settings: concentration: 1 μM, replicates: in singlicate, n = 1
T1 construct: gene NTRK3

[2] = test system: TRPM6; settings: concentration: 1 μM, replicates: in singlicate, n = 1
[3] = test system: TSSK1B; settings: concentration: 1 μM, replicates: in singlicate; n = 1
[4] = test system: TSSK3; settings: concentration: 1 μM, replicates: in singlicate, n = 1
[5] = test system: TTK; settings: concentration: 1 μM, replicates: in singlicate, n = 1
[6] = test system: TXK; settings: concentration: 1 μM, replicates: in singlicate; n = 1
[7] = test system: TYK2(JH1domain-catalytic); settings: concentration: 1 μM, replicates: in singlicate, n = 1
[8] = test system: TYK2(JH2domain-pseudokinase); settings: concentration: 1 μM, replicates: in singlicate, n = 1
[9] = test system: TYRO3; settings: concentration: 1 μM, replicates: in singlicate; n = 1
[10] = test system: ULK1; settings: concentration: 1 μM, replicates: in singlicate, n = 1
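Note: KINOMEscan kinase panel screen.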

| Compound | %Inh [1] [%] | %Inh [2] [%] | %Inh [3] [%] | %Inh [4] [%] | %Inh [5] [%] | %Inh [6] [%] | %Inh [7] [%] | %Inh [8] [%] | %Inh [9] [%] | %Inh [10] [%] | %Inh ([1]; 1 µM) | %Inh ([2]; 1 µM) | %Inh ([4]; 1 µM) | %Inh ([5]; 1 µM) | %Inh ([7]; 1 µM) | %Inh ([8]; 1 µM) | %Inh ([10]; 1 µM) |
| --- | --- | --- | --- | --- | --- | --- | --- | --- | --- | --- | --- | --- | --- | --- | --- | --- | --- |
| COc1cc2ncnc(Nc3ccc(OCc4ccccc4Br)c(Cl)c3)c2cc1OC.Cl [GI261590] | 33 | 19 | 14 | 12 | 0 | 12 | 34 | 47 | 15 | 0 | – | – | – | – | – | – | – |
| O=C(Nc1n[nH]c2nc(-c3ccco3)c(Br)cc12)c1ccc(CN2CCCC2)cc1.O=C(O)[C@H](O)[C@@H](O)C(=O)O [SB-742352] | 0 | 0 | 0 | 0 | 0 | 2 | 0 | 0 | 0 | 13 | – | – | – | – | – | – | – |
| Nc1nccc2scc(-c3ccc4c(c3)CCN4C(=O)Cc3cc(F)ccc3F)c12 [GSK2587663] | 40 | 5 | 5 | 15 | 2 | 5 | 18 | 11 | 0 | 6 | – | – | – | – | – | – | – |
| Cl.O=S(=O)(c1cccc(F)c1)c1ccc(Nc2ncnc3cc(Br)sc23)cc1Cl [GSK306886] | 0 | 28 | 0 | 10 | 17 | 15 | 4 | 0 | 0 | 0 | – | – | – | – | – | – | – |
| CCc1nc(-c2cccc(C)c2)c(-c2ccnc(NC(=O)c3ccccc3)c2)s1 | 15 | 0 | 0 | 1 | 16 | 0 | 24 | 17 | 0 | 1 | – | – | – | – | – | – | – |
| Cc1ccc(O)cc1Nc1cc(C(F)(F)F)nc2ccc(-c3ccncc3)cc12 [GW630823] | 0 | 0 | 0 | 0 | 3 | 10 | 0 | 0 | 36 | 0 | – | – | – | – | – | – | – |
| Oc1ccc2ncnc(Nc3ccc(OCc4ccccc4)cc3)c2c1 [GI262866] | 0 | 0 | 0 | 18 | 13 | 37 | 19 | 0 | 0 | 14 | – | – | – | – | – | – | – |
| O=c1cc(N2CCOCC2)nc2n(Cc3cccc(Cl)c3)ccn12 [GSK2296823] | 0 | 11 | 0 | 3 | 9 | 18 | 14 | 7 | 9 | 16 | – | – | – | – | – | – | – |
| Fc1cccc(COc2ccc(Nc3ncnc4sc(-c5ccc[nH]5)cc34)cc2Cl)c1 [GW707818] | 14 | 30 | 0 | 7 | 0 | 5 | 17 | 10 | 0 | 0 | – | – | – | – | – | – | – |
| O=C(Nc1ccccc1F)NC1CCN(c2ccnc(Nc3ccc(F)cc3)n2)C1 (stereo not shown) [GSK1379722] | 22 | 0 | 12 | 31 | 7 | 16 | 23 | 20 | 0 | 0 | – | – | – | – | – | – | – |
| Cl.c1ccc(Cn2ncc3cc(Nc4ncnc5ccccc45)ccc32)cc1 [GW273749] | 0 | 37 | 0 | 11 | 18 | 11 | 0 | 12 | 0 | 19 | – | – | – | – | – | – | – |
| COC(=O)c1cccc(NC(=O)NCCNc2ccnc(Nc3ccc(F)cc3)n2)c1 [GSK1379883] | 12 | 0 | 0 | 23 | 0 | 0 | 11 | 20 | 0 | 0 | – | – | – | – | – | – | – |
| CS(=O)(=O)CCNCc1nc(-c2ccc3ncnc(Nc4ccc(OCc5cccc(F)c5)c(Cl)c4)c3c2)cs1.Cl [GW583340] | 0 | 37 | 0 | 12 | 0 | 94.7 | 0 | 16 | 0 | 0 | – | – | – | – | – | – | – |
| C[C@@H]1CCN(C(=O)CO)C[C@@H]1N(C)c1ncnc2[nH]ccc12 | 0 | 0 | 0 | 0 | 0 | 7 | 90.6 | 0 | 0 | 0 | – | – | – | – | – | – | – |
| Nc1n[nH]c2nnc(-c3ccccc3)cc12 [SB-517389] | 0 | 35 | 9 | 100 | 0 | 25 | 36 | 79 | 0 | 20 | – | – | – | – | – | – | – |
| Cn1ccc2ncnc(Nc3ccc(Oc4cccc(Cl)c4)c(Cl)c3)c21 | 11 | 0 | 0 | 2 | 16 | 25 | 18 | 4 | 4 | 10 | – | – | – | – | – | – | – |

| Compound | %Inh [1] [%] | %Inh [2] [%] | %Inh [3] [%] | %Inh [4] [%] | %Inh [5] [%] | %Inh [6] [%] | %Inh [7] [%] | %Inh [8] [%] | %Inh [9] [%] | %Inh [10] [%] | %Inh ([1]; 1 µM) | %Inh ([2]; 1 µM) | %Inh ([4]; 1 µM) | %Inh ([5]; 1 µM) | %Inh ([7]; 1 µM) | %Inh ([8]; 1 µM) | %Inh ([10]; 1 µM) |
| --- | --- | --- | --- | --- | --- | --- | --- | --- | --- | --- | --- | --- | --- | --- | --- | --- | --- |
| Clc1cc(Nc2ncnc3cc[nH]c23)ccc1OCc1ccccn1 | 0 | 0 | 44 | 0 | 19 | 11 | 8 | 28 | 0 | 9 | – | – | – | – | – | – | – |
| Clc1cccc(-c2nc(Nc3ccncc3)c3ccccc3n2)c1 [GW873004] | 0 | 0 | 19 | 0 | 0 | 1 | 0 | 13 | 58 | 0 | – | – | – | – | – | – | – |
| Cc1cc(N2CCC(NS(=O)(=O)c3ccc(F)cc3)CC2)nc(Nc2cccc(C#N)c2)n1.O=C(O)C(F)(F)F [GSK1653537] | 0 | 0 | 27 | 8 | 1 | 0 | 0 | 2 | 0 | 0 | – | – | – | – | – | – | – |
| Cl.Cn1ccc(-c2cccc(Nc3ccnc4cc(-c5nccs5)ccc34)c2)n1 [GW525701] | 43 | 0 | 3 | 6 | 0 | 14 | 30 | 49 | 0 | 0 | – | – | – | – | – | – | – |
| CSc1ccc(NC2=C(c3ccccc3Cl)C(=O)NC2=O)cc1 [SB-342411] | 0 | 0 | 21 | 10 | 0 | 3 | 0 | 0 | 5 | 10 | – | – | – | – | – | – | – |
| Cn1cc(-c2ccc3c(c2)CCN3C(=O)Cc2cccc(C(F)(F)F)c2)c2c(N)ncnc21 [GSK2606414] | 40 | 0 | 12 | 0 | 22 | 0 | 15 | 0 | 0 | 27 | – | – | – | – | – | – | – |
| CCc1nc(-c2cccc(N(C)S(=O)(=O)c3ccccc3)c2)c(-c2ccnc(Nc3ccc(N4CCN(C(C)=O)CC4)nc3)n2)s1 [GSK1645895] | 0 | 56 | 0 | 15 | 9 | 15 | 0 | 14 | 0 | 4 | – | – | – | – | – | – | – |
| COc1ccc(-c2nc3n(c2-c2ccncc2)CCC3)cc1 [SKF-104493] | – | – | 0 | – | – | 0 | – | – | 0 | – | 25% and 5% | 0% and 3% | 21% and 8% | 30% and 0% | 7% and 0% | 9% and 1% | 7% and 0% |
| Cc1cccc(-c2nc(Nc3ccc4[nH]nnc4c3)c3ccccc3n2)n1 [GW867587] | 0 | 0 | 0 | 0 | 0 | 0 | 0 | 42 | 0 | 0 | – | – | – | – | – | – | – |
| O=C(NCCCN1CCCC1=O)c1cnc(NCc2cc(Cl)ccc2Cl)nc1NC1CCNCC1 | 15 | 0 | 0 | 0 | 0 | 0 | 0 | 0 | 14 | 0 | – | – | – | – | – | – | – |
| Nc1nc(-c2ccc3c(N)n[nH]c3c2)cc(N2CCCCC2)n1 [GSK2228768] | 0 | 10 | 0 | 3 | 0 | 0 | 0 | 5 | 0 | 10 | – | – | – | – | – | – | – |
| FC(F)(F)c1cc(Nc2nccc(-c3c(-c4ccc(Cl)cc4)nn4ncccc34)n2)ccc1Cl [GW829351] | 0 | 0 | 0 | 0 | 0 | 0 | 6 | 0 | 0 | 0 | – | – | – | – | – | – | – |
| Cc1ccc(C)c(NC(=O)NCCNc2ccnc(Nc3ccc(F)cc3)n2)c1 [GSK1379878] | 15 | 0 | 0 | 22 | 0 | 3 | 26 | 6 | 0 | 0 | – | – | – | – | – | – | – |
| Cn1ccc2ncnc(Oc3ccc(NC(=O)Nc4cccnc4)c(Cl)c3)c21 | 0 | 0 | 0 | 2 | 1 | 0 | 0 | 0 | 0 | 0 | – | – | – | – | – | – | – |
| FC(F)(F)c1ccc(-c2nn3ncccc3c2-c2ccnc(Nc3cccc(C(F)(F)F)c3)n2)cc1 [GW828205] | 0 | 0 | 0 | 0 | 0 | 3 | 0 | 0 | 0 | 0 | – | – | – | – | – | – | – |

From article PMC5540273 (PLoS ONE, 2017)
